In PubChem BioAssay (NCATS):
Values joined by “and” are separate entries in the source; they are usually repeats but may differ in a detail not shown here. Identical values can stand only once. Results filed as inconclusive are left out. A call without a number means that no potency is given here. Values without a mark were called inactive. Active and inactive are the calls of the source. Calls follow the shape of the dose curve; as a rule, active = well fitted cell-killing curve with a large enough effect; inconclusive = small, poorly fitted or top-dose-only effect; inactive = no such curve, though single readings can be large or run the other way. Non-standard residues stand in square brackets, D forms with d. Residues, ends and D or L forms follow the SMILES beside them. *: point of attachment. Sta = CC(C)C[C@H](N)[C@@H](O)CC(=O)O; Isovaleryl = CC(C)CC(=O)*

assay: qHTS of pediatric cancer cell lines to identify multiple opportunities for drug repurposing: Primary screen for MG 63 (6-TG R) cells (AID 1347105); settings: MG 63 (6-TG R) viability, CellTiter-Glo, 48 h; series mostly up to 46 µM; activity change, negative = cytotoxic: at the top concentration; also: nearly all actives have a fitted effect of over 50% in size
From the text: Drug repurposing or repositioning has been offered as a strategy for drug development in oncology programs. This approach has special potential for childhood cancers and other rare or orphan diseases, where the expected return on new drug development has been a disincentive to pharmaceuticals. […] In this project we exploit the poly-pharmacology of drugs to discover new indications via phenotypic screening of a panel of 19 well-characterized cell lines derived from solid tumors seen in children and adolescents. The goal is to identify approved drugs with previously unrecognized anticancer properties that has the potential to reveal new mechanisms and biological processes involved in carcinogenesis or drug resistance. We employed a titration-based paradigm (quantitative high-throughput screening or qHTS), where all compounds were tested at multiple concentrations for their effect on cell viability. Concentration-response curves (CRCs) were derived directly from the primary screen, and both potency and efficacy values were used to identify compounds with robust bioactivity profiles. We screened the NIH Chemical Genomics Center (NCGC) Pharmaceutical Collection (NPC) and Mechanism Interrogation Plate (MIPE) small molecule collections of approved and investigational compounds against these cell lines; and measured metabolically active cells after 48 hours of compound treatment as a proxy for cell viability. […] Assay Submitter: Nathalia J. Martinez, National Center for Advancing Translational Sciences, National Institutes of Health, Rockville, MD, USA; email: natalia.martinez@nih.gov Shen, M et al. Quantitative high-throughput phenotypic screening of pediatric cancer cell lines identifies multiple opportunities for drug repurposing. Oncotarget 2017 Dec 19;9(4):4758-4772. PMID 29435139.
The cells were obtained from University of North Carolina (UNC), Pediatric Preclinical Testing Program (PPT), and Coriell Institute (CI). qHTS cell viability assay: Cells were assayed in growth media at a density of 500-1,000 cells/well. Five microliters of cells were dispensed into 1,536-well, white, solid-bottom, TC-treated plates (Greiner Bio One) using a multidrop dispenser and incubated at 37 degrees C, 5% CO2, under a humidified atmosphere for 5 hours. Twenty-three nanoliters of compounds and controls (neutral control DMSO or positive control bortezomib at final concentration of 2.3 µM) were subsequently transferred by Kalypsys pintool. For primary screens, the MIPE collection was tested at 11-point dilutions (final concentrations range from 0.78 nM to 46 µM) and the NPC collection at 8-point dilutions (final concentrations range from 0.59 nM to 46 µM). Compounds tested in follow-up screens were assayed at 11-point dilutions. Cells were incubated for 48 hours, followed by addition of 3 µL of CellTiter-Glo (Promega). After a 15 min incubation at room temperature, samples were analyzed for luminescence intensity using a ViewLux High-throughput CCD imager equipped with clear filters.
Potency is read from the fitted curve at half-maximal effect.

Row | SMILES | activity change, negative = cytotoxic | Potency
1 | C[C@@H](N)C1CCC(C(=O)Nc2ccncc2)CC1 (stereo not given in full) | -2.8% | –
2 | CC1=C(C(=O)O)N2C(=O)[C@@H](NC(=O)[C@H](N)C3=CCC=CC3)[C@H]2SC1 | – | inactive
3 | O=C(OC1C[C@H]2CC[C@@H](C1)[N+]21CCCC1)C(O)(c1ccccc1)c1ccccc1 (stereo not given in full) | -14.9% | –
4 | CC(C)(S)[C@@H](N)C(=O)O | 1.28% | –
5 | Nc1ccc(S(N)(=O)=O)cc1 | – | inactive
6 | Cc1nc(Nc2ncc(C(=O)Nc3c(C)cccc3Cl)s2)cc(N2CCN(CCO)CC2)n1 | – | 0.0084 µM (active)
7 | CC(C)CC(=O)N[C@H](C(=O)N[C@H](C(=O)N[C@@H](CC(C)C)[C@@H](O)CC(=O)N[C@@H](C)C(=O)N[C@@H](CC(C)C)[C@@H](O)CC(=O)O)C(C)C)C(C)C (Isovaleryl-VV[Sta]A[Sta]-OH) | -21.3% | –
8 | N=C(N=C(N)N)N1CCOCC1 | – | inactive
9 | CC(C)[C@H](N)C(=O)OCCOCn1cnc2c(=O)[nH]c(N)nc21 | – | inactive
10 | NS(=O)(=O)c1cc(C(=O)O)c(NCc2ccco2)cc1Cl | – | inactive
11 | Oc1ccc(OCc2ccccc2)cc1 | – | inactive
12 | Cc1cc(=O)oc2cc(O)ccc12 | – | inactive
13 | COc1cc(C(C)=O)ccc1OCCCN1CCC(c2noc3cc(F)ccc23)CC1 | – | inactive
14 | Cc1cc2c(s1)Nc1ccccc1N=C2N1CCN(C)CC1 | – | inactive
15 | CCCCC(CC)COC(=O)C(C#N)=C(c1ccccc1)c1ccccc1 (stereo not given) | 6.3% | –
16 | O=c1ccc2ccc(O)c(O)c2o1 | 18.3% | –
17 | COC(=O)N[C@H](C(=O)N[C@@H](Cc1ccccc1)[C@@H](O)CN(Cc1ccc(-c2ccccn2)cc1)NC(=O)[C@@H](NC(=O)OC)C(C)(C)C)C(C)(C)C | – | inactive
18 | N=C(N)c1ccc2cc(OC(=O)c3ccc(N=C(N)N)cc3)ccc2c1 | – | inactive
19 | CN(C)C(=O)COC(=O)Cc1ccc(OC(=O)c2ccc(N=C(N)N)cc2)cc1 | – | inactive
20 | O=Nc1c(-c2c(O)[nH]c3cc(Br)ccc23)[nH]c2ccccc12 | – | 18.7 µM (active)

Row | SMILES | activity change, negative = cytotoxic | Potency
21 | CCC1=C(C)CN(C(=O)NCCc2ccc(S(=O)(=O)NC(=O)NC3CCC(C)CC3)cc2)C1=O (stereo not given) | – | inactive
22 | Cc1cc(O)c2c(c1)C(=O)c1cc(O)cc(O)c1C2=O | -15.6% | –
23 | CN1CCC(=C2c3ccccc3CCc3sccc32)CC1 | – | inactive
24 | Cc1cc(=O)c2c(O)c3c(O)cc(=O)c4c3c3c(cc(O)c1c23)C(C)(C)C=4O | – | 920 nM (active) and 4.69 µM (active)
25 | Cc1cc(Cl)ccc1OCCCC(=O)NO | – | 7.43 µM (active)
26 | CCCCCCCCOc1ccccc1C(=O)Nc1ccc(C(=O)OCC[N+](C)(CC)CC)cc1 | -27% | –
27 | O=C(CS(=O)Cc1ccco1)NCC=CCOc1cc(CN2CCCCC2)ccn1 (stereo not given) | 15.2% | –
28 | Cc1ccc(NC(=O)c2ccc(CN3CCN(C)CC3)cc2)cc1Nc1nccc(-c2cccnc2)n1 | – | inactive
29 | Cc1ncc([N+](=O)[O-])n1CC(C)O (stereo not given) | – | inactive
30 | O=C(O)c1cc(=O)c2c(OCC(O)COc3cccc4oc(C(=O)O)cc(=O)c34)cccc2o1 | – | inactive
31 | O=C(NC(Cc1cc(=O)[nH]c2ccccc12)C(=O)O)c1ccc(Cl)cc1 (stereo not given) | – | inactive
32 | Nc1nc(N)c(N=O)c(OCC2CCCCC2)n1 | – | 11.8 µM (active)
33 | CCCCN(CCCC)CCC(O)c1cc2c(Cl)cc(Cl)cc2c2cc(C(F)(F)F)ccc12 (stereo not given) | -16% | –
34 | CC1Cc2ccccc2N1NC(=O)c1ccc(Cl)c(S(N)(=O)=O)c1 (stereo not given) | – | inactive
35 | C[Se]CCC(N)C(=O)O (stereo not given) | -17.1% [at 92.7 µM] | –
36 | O=C(O)c1cccnc1Nc1cccc(C(F)(F)F)c1 | -17.3% | –
37 | CCC[C@@H]1C[C@@H](C(=O)N[C@@H]([C@H]2O[C@H](SC)[C@H](O)[C@@H](O)[C@H]2O)[C@@H](C)O)N(C)C1 | – | inactive
38 | CC1(C)C(=O)N(CCN2CCC(C(=O)c3ccc(F)cc3)CC2)c2ccccc21 | 5.74% | –
39 | O=C(O)c1cn(-c2ccc(F)cc2)c2cc(N3CCNCC3)c(F)cc2c1=O | – | inactive
40 | O=P(O)(O)C(O)(Cn1ccnc1)P(=O)(O)O | -6.93% [at 16.1 µM] | –
